Hits are enriched below; roughly 3.6% of the tested compounds scored in any of these assays.
mHTT-CaM PPI inh: mHTT-calmodulin interaction abrogation; P42858; AlphaScreen His-mHTT/GST-CaM binding, luminescence; inhibition, % at 15 µM; 3.6% of 190,000 active;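 also: 0% = both proteins with DMSO and 100% = one protein alone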
Pf apPOL block: Pf-apPOL DNA polymerase inhibition; Recombinant Pf-apPOL, molecular beacon fluorescence, 1.5 h; inhibition, % at 10 µM; 0.25% of 210,000 active; AID 1794808
* marks the source's active call; other numbers are inactive results; nt = no result shown. Rule as the data show it: active = inhibition above about 50%; inactive = the rest.

SMILES	mHTT-CaM PPI inh	Pf apPOL block
O=[N+]([O-])c1ccc(-c2ccc(N=Cc3cc([N+](=O)[O-])ccc3O)cc2)cc1	7	5
COc1cc(C2Nc3ccccc3NC3=C2C(=O)CC(c2ccc(C)cc2)C3)cc(Cl)c1O (configuration not stated)	62*	13
COC[C@H]1CCCN1c1ccc2c(c1)O[C@H](COCc1ccccc1)CN([C@@H](C)c1ccccc1)S2(=O)=O	1	0
O=C(NC1CCCC1)c1nn2c(C(F)(F)F)cc(-c3ccco3)nc2c1Br	0	3
COc1cc(OC)c(NC(=O)c2c(-c3c(Cl)cccc3Cl)noc2C)cc1Cl	-7	0
COc1ccc(C(=O)Nc2ccc(N3CCOCC3)c(Cl)c2)cc1[N+](=O)[O-]	-7	-2
O=C(c1ccsc1)N1CCCC(c2ccnc(Nc3cccc(F)c3)n2)C1 (configuration not stated)	67*	-2
COc1cccc(C(CN)N2CCOCC2)c1 (configuration not stated)	-3	-6
CC(=O)c1cccc(NC(=O)CC2CS(=O)(=O)CC2CC(=O)Nc2cccc(C(C)=O)c2)c1 (configuration not stated)	3	-7
O=C(OC1OC2COC(=O)c3cc(O)c(O)c(O)c3-c3c(cc(O)c(O)c3O)C(=O)OC(C2O)C1O)c1cc(O)c(O)c(O)c1 (configuration not stated)	nt	99*
COc1cccc(NC(=O)N2CCN(S(=O)(=O)C3CC3)CC2)c1	-7	-5
Cc1cccc(C(=O)N2CCc3c(c(C(=O)NCc4ccc5c(c4)OCO5)nn3C)C2)c1	62*	-8
CC1(C)CC2CC(C)(CN2C(=O)c2ncn(-c3ccccc3)n2)C1 (configuration not stated)	6	2
Cc1ccccc1NCC(O)Cn1c(C)c(C)c2ccccc21 (configuration not stated)	96*	1
Cc1ccc(C(=O)C(C)S(=O)(=O)c2ccc(Cl)cc2)cc1Cl (configuration not stated)	nt	0
Cc1cc(C)nc(Nc2ncc(O)n2-c2ccc(Cl)cc2)n1	2	52*
Cn1c(C(=O)NCCCN2CCCCC2)cc2c1CCN(Cc1cccc(F)c1)C2	83*	-4
COc1ccc(CNCC(CO)C2(Cc3ccccc3)CCOC(C)(C)C2)cc1 (configuration not stated)	-3	-2
Cc1ccc2c(c1)/C(=C/c1nc3ccccc3c(=O)n1C)C(=O)N2	26	-2
O=C(CN1CCC(c2nnc(-c3ccco3)s2)CC1)c1ccc(Cl)cc1	72*	4
O=C(c1cc(F)c(F)cc1Cl)N1CCN(c2ccc([N+](=O)[O-])c(N3CCCCC3)c2)CC1	5	-2
O[C@H]1CN(CC2CCCCC2)[C@@H](c2ccc(Cl)cc2)C[C@@H]1n1cc(-c2ccc(F)cc2)nn1	16	2
Cc1ccc([C@H]2C[C@H](n3cc(C4CC4)nn3)[C@@H](O)CN2Cc2cccs2)cc1	80*	-3
CCOc1cccc(C(Nc2ccccn2)c2ccc3ccc(C)nc3c2O)c1 (configuration not stated)	59*	-1
COc1ccc(C2C3=C(CCCC3=O)Nc3nc(-c4cccc(C)c4)nn32)cc1OC (configuration not stated)	86*	-2
SMILES	mHTT-CaM PPI inh	Pf apPOL block
COc1ccc(CNC(=O)c2cnn3c2NC(c2ccc(OC)cc2)CC3C(F)(F)F)cc1 (configuration not stated)	19	-1
COc1ccc(NC(=O)c2c(-c3c(Cl)cccc3Cl)noc2C)c([N+](=O)[O-])c1	53*	11
COc1ccc(C(O)=C2C(=O)C(=O)N(CCCn3ccnc3)C2c2ccccc2F)cc1 (configuration not stated)	3	-5
O=C(CCCNC(=O)c1ccc2nsnc2c1)Nc1cccc2cccnc12	6	-5
Cc1cc(C)c(S(=O)(=O)Nc2ncccn2)c(C)c1	2	-5
COc1cc(OC)c2c(-c3ccccc3)cc(=O)oc2c1C(CC(=O)N1CCN(c2ccccc2)CC1)c1ccc(N(C)C)cc1 (configuration not stated)	58*	-7
COc1cccc(/C=C2\N=C(c3cccc(OC)c3)OC2=O)c1	2	0
COc1ccc(-c2ccc([C@H]3[C@@H]4C=CCC[C@@]4(C)C(=O)N3Cc3ccccc3)c(F)c2)cc1OC	37	0
CCCn1cnc2c1c(=O)n(C(C)C)c(=O)n2-c1ccc(F)cc1	-6	-4
COc1ccc(OCC2c3cc(OC)c(OC)cc3CCN2C(=O)c2ccc(OC)cc2)cc1 (configuration not stated)	57*	-1
O=C(Nc1ccccc1F)C1CCN(c2ncnc3c2nc2n3CCCCC2)CC1	5	96*
CCCC(=O)Nc1ccc2c(c1)OCCO2	-2	3
O=C(Cc1ccccc1F)Nc1cc(-c2ccccn2)no1	-5	-3
O=C(CCS(=O)(=O)c1ccc(Br)s1)NC1CCCCC1	-3	-2
Cn1c(=O)c2c3nc4cc(Cl)ccc4cc3c(=O)n(C)c2n(C)c1=O	nt	3
Cc1ccc(S(=O)(=O)NCC2CCN(S(=O)(=O)c3ccc(C)cc3)CC2)cc1	3	2
Cc1ccc(N2NC(=O)/C(=C\c3cccc(Br)c3)C2=O)cc1C	69*	-2
N#CC(=CNc1ccc(Cl)cn1)S(=O)(=O)c1ccccc1	nt	-2
COc1ccc(NC(=O)N2CCc3cn(C)c4cccc(c34)C2)c(OC)c1	75*	-2
CCOc1ccc(C(=O)N2CCc3c(c(C(=O)NCc4ccc(F)cc4)nn3C)C2)cc1	-9	-10
O=C(Nc1ccc(Cl)cc1)c1ccnc(-c2ccsc2)c1	23	4
CCOC(=O)C1CCN(C(=O)C2Cc3ccccc3N3CCOCC23)CC1 (configuration not stated)	26	1
O=C(COc1ccccc1)Nc1nnc(CSc2ccccc2)o1	0	-11
CC(=O)N1CCN(c2ccc(Cl)cc2)C(=O)C1C (configuration not stated)	-6	9
COc1ccc(Nc2c(C(=O)N3CCCCC3C)cnc3nc(C)ccc23)cc1 (configuration not stated)	2	2
SMILES	mHTT-CaM PPI inh	Pf apPOL block
CC1(C)CC(=O)C2=C(C1)NC1=C(C(=O)c3ccccc31)C2c1ccc(Br)cc1 (configuration not stated)	60*	-11
O=S(=O)(Nc1ccc(NS(=O)(=O)c2ccc(F)cc2)cc1)c1ccc(F)cc1	4	-2
Cc1nn(Cc2ccc(Cl)c(Cl)c2)c(C)c1NC(=O)c1noc2c1CCCC2	100*	-4
Cc1ccc(C(=O)O)cc1N=Cc1cc([N+](=O)[O-])cc([N+](=O)[O-])c1O	-3	-4
O=C(c1nn2c(c1Cl)NC(c1cccs1)CC2C(F)(F)F)N1CCc2ccccc2C1 (configuration not stated)	100*	-6
Cc1cc(O)c(C(C)(C)C)cc1Sc1cc(C(C)(C)C)c(O)cc1C	100*	nt
CC1(C)CC(=O)C2=C(C1)OC1=C(C(=O)CC(C)(C)C1)C2c1cc([N+](=O)[O-])c(Cl)cc1Cl	1	1
COc1ccc(C)cc1C(=O)C1CC(C(=O)O)C(C)(C)C1C (configuration not stated)	4	59*
CC1=NOC(=O)/C1=C/c1ccc(OCc2cccc(F)c2)c(Cl)c1	1	-4
Cc1ccc(-n2cnc3cc(C(=O)NCc4ccco4)ccc32)c(C)c1	13	27
Fc1cc(F)cc(CN2CCc3nc(Nc4ccccc4)ncc3C2)c1	-6	-5

Compound activity: PubChem, University of Kansas High Throughput Screening Laboratory
